Molecules are shown by their SMILES. Records with an inconclusive call do not appear. Active and inactive are the calls of the source. Unless noted, how the calls were made is not given here.

This is an account of results in PubChem BioAssay.

Assay [1] is described as follows: rapamycin-like changes in RPL19A-GFP expression – cell-based, S. cerevisiae, multiplex flow cytometry, primary screen (AID 1862; in the data active means percent of DMSO control GFP below about 86%;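 further: lower values mimic rapamycin by blocking the RPL19A rise seen in DMSO cells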). The following applies: S. cerevisiae RPL19A-GFP strain, flow cytometry fluorescence, 3 h; at 10 µM; stronger effect = lower value. (In general: A flow cytometer gives signals particle by particle.)
Assay [2] in a line: TOR pathway GLN3 branch reporter MEP2-GFP changes – S. cerevisiae, multiplex flow cytometry, primary screen (AID 1867;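 active means GFP response, as percent of the DMSO control, above the screen-wide mean plus 3 SD, about 139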;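 further: median GFP channel fluorescence of barcode-gated MEP2-GFP cells measured by flow cytometry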). The following applies: S. cerevisiae MEP2-GFP strain, 3 h, at 10 µM, stronger effect = higher value.
The nature of assay [3]: TOR pathway RTG branch CIT2 reporter changes – S. cerevisiae, GFP fusion, multiplex flow cytometry, primary screen (AID 1870;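 active means percent response above a set limit, the screen-wide mean plus 3 SD, cut at about 130% in these data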;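 further: barcoded CIT2-GFP strain pooled with four other GFP strains with rapamycin as positive control; median GFP fluorescence per well over plate mean of DMSO wells so 100% = DMSO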). The following applies: S. cerevisiae CIT2-GFP expression, 3 h, at 10 µM, stronger effect = higher value.
Assay [4] is described as follows: TOR pathway LAP4-GFP level changes – S. cerevisiae, multiplex flow cytometry, primary screen (AID 1873;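 active means GFP signal, as percent of the solvent control, above the screen mean plus 3 SD, about 149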). The following applies: S. cerevisiae LAP4-GFP expression, 3 h, at 10 µM, stronger effect = higher value.
A short description of assay [5]: reduced mouse 2C T cell binding to pMHC/ICAM-1 vesicles – MLPCN validation set, flow cytometry, LFA-1/ICAM-1 modulator project, pilot screen (AID 2523;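 active means response below a set limit, under 55% cells CD8-positive and vesicle-bound, and CD8 cells' 90th-percentile brightness under 279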;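 on vesicle binding response: mean PE anti-B7-1 fluorescence of CD8+ cells relative to row control; 100% = QL9-loaded vesicles with DMSO vehicle in the same plate row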). The following applies: 2C mouse CD8+ T cells, at 7 µM, stronger effect = lower value; double positive events: measured here: CD8+/vesicle+ event percentage.
Assay [6] concerns the target Integrin beta-1 (Homo sapiens) + Integrin alpha-4 (Homo sapiens) (UniProt P13612+P05556). Nature of the assay: alpha4beta1 integrin LIBS antibody binding reduction – U937 cells, HUTS-21 mAb, flow cytometry, validation set, VLA-4 allosteric modulator project, pilot screen (AID 2674;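 active means inhibition above 50%, about 3 SD of the validation set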;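 further: antibody binding induced by the VLA-4 ligand LDV present at three times its Kd; 0% = LDV ligand with antibody and no compound and 100% = antibody without LDV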). The following applies: HUTS-21 LIBS mAb binding, at 6.7 µM, stronger effect = higher value.
Assay [7] deals with Beta-adrenergic receptor kinase 1 (Homo sapiens) (UniProt P25098). Nature of the assay: GRK2 binders displacing RNA aptamer, biochemical, validation, human GRK2, bead flow cytometry (AID 488806;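 active means aptamer binding inhibition above 30%, about 3 SD of noise from non-fluorescent compounds; inactive means inhibition at or below 30%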). The following applies: bead-bound GRK2, FAM-aptamer displacement, at 10 µM, stronger effect = higher value.
In assay [8] the target is AP-2 complex subunit beta (Homo sapiens) (UniProt P63010). Nature of the assay: beta-arrestin/AP2 interaction blockers – biochemical, validation set, GST-AP2 beads, flow cytometry, pilot screen (AID 504541;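 active means inhibition above 54%, about 3 SD of non-fluorescent compounds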;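 further: AP2 carries R879A mutation and is captured from E. coli lysate; bead-bound FITC arrestin peptide fluorescence measuring arrestin peptide binding to AP2; 0% = DMSO wells and 100% = excess unlabeled arrestin peptide control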). The following applies: FITC arrestin peptide, at 10 µM, stronger effect = higher value.
AP-2 complex subunit beta (Homo sapiens), sequence (P63010 whole entry, looked up, one chain of several): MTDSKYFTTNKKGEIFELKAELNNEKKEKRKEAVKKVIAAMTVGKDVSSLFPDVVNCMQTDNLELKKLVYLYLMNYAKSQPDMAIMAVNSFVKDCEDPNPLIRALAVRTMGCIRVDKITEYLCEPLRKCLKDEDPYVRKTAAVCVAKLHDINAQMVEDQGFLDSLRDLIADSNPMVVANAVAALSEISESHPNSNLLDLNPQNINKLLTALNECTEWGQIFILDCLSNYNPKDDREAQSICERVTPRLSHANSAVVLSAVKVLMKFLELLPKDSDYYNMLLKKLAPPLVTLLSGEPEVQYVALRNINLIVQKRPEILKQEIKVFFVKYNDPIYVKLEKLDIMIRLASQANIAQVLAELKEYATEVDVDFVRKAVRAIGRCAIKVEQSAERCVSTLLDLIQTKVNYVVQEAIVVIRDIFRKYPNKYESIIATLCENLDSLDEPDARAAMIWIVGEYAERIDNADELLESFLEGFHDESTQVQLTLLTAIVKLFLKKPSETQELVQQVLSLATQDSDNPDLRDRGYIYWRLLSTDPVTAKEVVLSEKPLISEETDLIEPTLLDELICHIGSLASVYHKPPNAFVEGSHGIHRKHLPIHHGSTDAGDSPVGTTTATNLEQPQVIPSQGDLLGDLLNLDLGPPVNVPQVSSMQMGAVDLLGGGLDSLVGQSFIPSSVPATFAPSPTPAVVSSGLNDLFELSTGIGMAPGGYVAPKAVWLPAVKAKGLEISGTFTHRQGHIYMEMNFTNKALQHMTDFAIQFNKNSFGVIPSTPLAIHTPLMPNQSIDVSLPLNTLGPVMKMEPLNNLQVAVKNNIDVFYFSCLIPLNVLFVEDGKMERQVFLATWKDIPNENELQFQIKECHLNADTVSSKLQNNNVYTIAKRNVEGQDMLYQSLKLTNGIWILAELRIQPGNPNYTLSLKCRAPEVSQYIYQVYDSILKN
A short description of assay [9]: cytosolic pH regulators acting via V-ATPase – S. cerevisiae, pHLuorin, HTS validation (AID 504600; in the data active means response above about 15%;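 further: plate controls were DMSO for no effect and reference compound for full effect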). The following applies: V-ATPase proton transport, at 10 µM, stronger effect = higher value.
Assay [10] deals with anti-desmoglein-3 scFv antibody binding to human DSG3. Nature of the assay: blockers of pathogenic pemphigus antibody–desmoglein-3 binding – biochemical, validation compound set, bead-based, flow cytometry, pilot screen (AID 588368;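 active means binding below the plate cutoff, the plate median minus 3 SD, with a reading above zero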;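 further: signal is the median channel fluorescence of bead-bound GFP antibody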). The following applies: Protein G beads, DSG3-Fc, scFv-GFP binding, at 10 µM, stronger effect = lower value.
In assay [11] the test system is Botulinum neurotoxin type F light chain protease (Clostridium botulinum). The assay is described as follows: Clostridium botulinum type F light chain protease inhibitors, microsphere substrate cleavage, validation (AID 588459). The following applies: multiplex microsphere protease substrate cleavage assay, flow cytometry; at 10 µM; stronger effect = higher value.
Assay [12] has as its target Botulinum neurotoxin type A (Clostridium botulinum) (UniProt P0DPI0). The assay is described as follows: BoNT/A light chain protease inhibitors, biochemical, multiplex microsphere flow cytometry, validation set (AID 588460). The following applies: at 10 µM, stronger effect = higher value.
In assay [13] the target is Lethal factor (Bacillus anthracis) (UniProt P15917). The assay is described as follows: Bacillus anthracis lethal factor inhibition, microsphere flow cytometry protease assay, validation at 10 µM (AID 588461). The following applies: multiplex microsphere protease cleavage assay, stronger effect = higher value.
Lethal factor (Bacillus anthracis), sequence (P15917 whole entry, looked up): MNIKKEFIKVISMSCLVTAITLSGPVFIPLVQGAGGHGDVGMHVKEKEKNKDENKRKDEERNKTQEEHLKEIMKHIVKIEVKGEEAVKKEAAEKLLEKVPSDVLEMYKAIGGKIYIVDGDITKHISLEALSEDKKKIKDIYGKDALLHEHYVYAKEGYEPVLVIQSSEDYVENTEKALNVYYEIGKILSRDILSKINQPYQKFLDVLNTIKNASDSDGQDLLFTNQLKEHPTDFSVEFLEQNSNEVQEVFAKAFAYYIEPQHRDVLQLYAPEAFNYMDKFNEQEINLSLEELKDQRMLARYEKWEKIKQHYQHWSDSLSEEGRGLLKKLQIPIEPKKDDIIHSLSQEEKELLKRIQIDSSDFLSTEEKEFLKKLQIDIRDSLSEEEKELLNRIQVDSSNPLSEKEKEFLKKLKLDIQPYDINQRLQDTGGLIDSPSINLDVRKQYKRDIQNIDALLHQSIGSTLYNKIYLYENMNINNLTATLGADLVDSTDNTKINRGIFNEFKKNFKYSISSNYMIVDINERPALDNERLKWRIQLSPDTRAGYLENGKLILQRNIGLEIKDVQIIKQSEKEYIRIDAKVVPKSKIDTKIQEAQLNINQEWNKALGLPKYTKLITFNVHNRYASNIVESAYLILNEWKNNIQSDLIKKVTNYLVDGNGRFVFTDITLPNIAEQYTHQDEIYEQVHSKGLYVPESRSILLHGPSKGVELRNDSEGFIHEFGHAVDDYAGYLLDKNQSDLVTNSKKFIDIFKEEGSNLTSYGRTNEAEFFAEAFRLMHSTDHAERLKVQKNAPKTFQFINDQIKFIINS
Assay [14] can be described thus: Nile Red efflux blockade in pump-expressing yeast – validation compound set, multiplex, phenotypic, pilot screen (AID 588506;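 active means efflux inhibition above 0.42, the validation set average plus 4 SD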;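 further: Nile Red retained in cells so higher fluorescence means more efflux inhibition; 0 = negative control wells and 1 = enniatin B 25 µM full block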). The following applies: S. cerevisiae pump-expressing triplex, Nile Red efflux flow cytometry; at 10 µM; stronger effect = higher value.
Assay [15] addresses ATP-binding cassette sub-family B member 6 (Homo sapiens) (UniProt Q9NP58). The assay is described as follows: blockers of ABCB6-driven porphyrin uptake – K562-ABCB6 cells, flow cytometry, validation set, pilot screen (AID 588550;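 active means inhibition above the screen-wide mean plus 3 SD, about 51%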;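 further: 0% = DMSO wells and 100% = benzethonium chloride 70 µM positive control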). The following applies: K562-ABCB6 porphyrin accumulation, 1 h, at 10 µM, stronger effect = higher value.
Assay [16] in a line: AML differentiation inducers, ER-HoxA9 marrow cells – cell-based, GFP/MAC1 double positive, flow cytometry, validation set, primary screen (AID 588685;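 active means differentiation response of at least 50%, scaled between solvent and reference control, from cells with both markers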;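 further: compound exposure lasts four days before antibody staining and flow analysis; 0% = DMSO wells and 100% = 5 µM fulvestrant positive control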). The following applies: stronger effect = higher value.
A short description of assay [17]: calorie-restriction mimetic ROS inhibitors, yeast – validation compound set, pilot screen (AID 2706;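 active means superoxide response below 65% of plate, a cut near 3 SD across the whole screen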;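 further: yeast exposed to compound for one week at 30 degrees C before staining; 100% = mean of all compound wells on the same plate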). The following applies: S. cerevisiae aging, superoxide DHE fluorescence; at 10 µM; stronger effect = lower value.

Integrin beta-1 (Homo sapiens) + Integrin alpha-4 (Homo sapiens), sequence (P05556 whole entry, looked up): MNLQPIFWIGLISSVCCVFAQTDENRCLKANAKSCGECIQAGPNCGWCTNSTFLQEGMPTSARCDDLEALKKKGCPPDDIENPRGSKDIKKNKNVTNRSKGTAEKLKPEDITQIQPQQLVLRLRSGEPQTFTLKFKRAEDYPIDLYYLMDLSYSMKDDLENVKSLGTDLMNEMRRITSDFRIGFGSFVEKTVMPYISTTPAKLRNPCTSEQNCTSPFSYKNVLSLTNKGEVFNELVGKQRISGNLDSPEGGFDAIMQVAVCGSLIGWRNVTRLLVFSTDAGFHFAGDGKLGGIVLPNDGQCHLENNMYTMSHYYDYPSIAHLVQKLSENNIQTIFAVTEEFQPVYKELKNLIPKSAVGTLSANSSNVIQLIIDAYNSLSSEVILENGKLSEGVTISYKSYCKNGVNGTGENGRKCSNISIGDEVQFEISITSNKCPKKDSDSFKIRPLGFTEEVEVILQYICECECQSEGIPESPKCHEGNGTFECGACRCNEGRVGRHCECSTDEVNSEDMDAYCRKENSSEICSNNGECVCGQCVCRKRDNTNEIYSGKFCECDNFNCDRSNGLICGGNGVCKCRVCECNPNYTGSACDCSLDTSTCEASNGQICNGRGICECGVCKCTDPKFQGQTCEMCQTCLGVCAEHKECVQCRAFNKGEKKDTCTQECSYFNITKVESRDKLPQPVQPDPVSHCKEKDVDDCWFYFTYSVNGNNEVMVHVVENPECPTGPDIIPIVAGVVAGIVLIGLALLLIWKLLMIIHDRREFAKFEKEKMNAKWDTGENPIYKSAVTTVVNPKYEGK
Integrin beta-1 (Homo sapiens) + Integrin alpha-4 (Homo sapiens), sequence (P13612 whole entry, looked up): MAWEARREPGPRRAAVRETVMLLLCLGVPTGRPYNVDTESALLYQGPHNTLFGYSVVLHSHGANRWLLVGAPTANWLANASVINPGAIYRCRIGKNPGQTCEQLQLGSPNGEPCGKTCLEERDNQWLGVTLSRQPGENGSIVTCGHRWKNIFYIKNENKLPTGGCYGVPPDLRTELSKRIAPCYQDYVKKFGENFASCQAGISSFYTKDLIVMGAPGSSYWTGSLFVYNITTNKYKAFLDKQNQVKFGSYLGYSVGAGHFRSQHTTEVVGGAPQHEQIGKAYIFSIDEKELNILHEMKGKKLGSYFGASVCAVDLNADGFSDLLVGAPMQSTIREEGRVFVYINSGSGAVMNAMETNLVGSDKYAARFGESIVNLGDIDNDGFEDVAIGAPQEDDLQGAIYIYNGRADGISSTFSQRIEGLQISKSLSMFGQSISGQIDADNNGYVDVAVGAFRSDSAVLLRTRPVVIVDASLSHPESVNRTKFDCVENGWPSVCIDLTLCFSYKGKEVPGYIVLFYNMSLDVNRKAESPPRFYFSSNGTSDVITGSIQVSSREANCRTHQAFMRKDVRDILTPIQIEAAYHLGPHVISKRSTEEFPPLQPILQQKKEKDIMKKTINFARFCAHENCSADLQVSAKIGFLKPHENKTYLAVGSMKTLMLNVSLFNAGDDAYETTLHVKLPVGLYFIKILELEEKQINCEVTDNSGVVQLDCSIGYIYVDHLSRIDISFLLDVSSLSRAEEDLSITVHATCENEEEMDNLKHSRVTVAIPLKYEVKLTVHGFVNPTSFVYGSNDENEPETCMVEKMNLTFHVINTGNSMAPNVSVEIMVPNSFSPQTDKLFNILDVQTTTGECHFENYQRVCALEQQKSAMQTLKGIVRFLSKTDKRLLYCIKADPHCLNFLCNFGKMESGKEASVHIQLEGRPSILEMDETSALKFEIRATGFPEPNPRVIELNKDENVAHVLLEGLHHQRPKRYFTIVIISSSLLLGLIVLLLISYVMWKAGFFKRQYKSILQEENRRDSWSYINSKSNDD
ATP-binding cassette sub-family B member 6 (Homo sapiens), sequence (Q9NP58 whole entry, looked up): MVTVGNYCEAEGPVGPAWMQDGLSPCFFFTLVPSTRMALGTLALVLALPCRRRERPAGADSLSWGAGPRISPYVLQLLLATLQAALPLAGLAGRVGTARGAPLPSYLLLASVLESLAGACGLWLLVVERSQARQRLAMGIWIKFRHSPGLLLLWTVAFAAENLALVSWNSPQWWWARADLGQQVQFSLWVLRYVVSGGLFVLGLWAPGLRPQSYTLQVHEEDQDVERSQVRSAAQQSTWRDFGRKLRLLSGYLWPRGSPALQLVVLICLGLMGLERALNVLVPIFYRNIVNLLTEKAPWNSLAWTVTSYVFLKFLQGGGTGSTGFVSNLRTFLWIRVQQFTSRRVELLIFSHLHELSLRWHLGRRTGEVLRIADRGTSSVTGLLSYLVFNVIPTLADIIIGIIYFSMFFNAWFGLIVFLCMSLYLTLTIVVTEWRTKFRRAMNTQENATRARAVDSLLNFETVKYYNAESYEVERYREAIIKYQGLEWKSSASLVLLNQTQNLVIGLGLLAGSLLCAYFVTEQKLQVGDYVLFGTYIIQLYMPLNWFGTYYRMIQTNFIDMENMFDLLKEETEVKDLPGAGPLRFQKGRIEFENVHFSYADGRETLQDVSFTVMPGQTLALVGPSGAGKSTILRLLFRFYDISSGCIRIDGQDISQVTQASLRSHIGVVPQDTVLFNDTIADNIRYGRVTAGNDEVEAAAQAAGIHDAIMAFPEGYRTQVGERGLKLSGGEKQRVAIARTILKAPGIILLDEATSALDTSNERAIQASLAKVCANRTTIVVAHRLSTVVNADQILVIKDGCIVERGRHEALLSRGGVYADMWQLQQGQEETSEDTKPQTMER

Take `CN1C(=O)CN=C(c2ccc(Cl)cc2)c2cc(Cl)ccc21`: the percent of DMSO control GFP in [1] is 99% (inactive). Besides, the GFP response vs DMSO in assay [2] is 100% (inactive); in assay [4] it was 103% (inactive). In assay [3], the percent response of DMSO control was 95.4% (inactive). Further, the double positive events in [5] was 62.8%. The vesicle binding response in [5] is 174% (inactive). The inhibition – broadly, the change of the read-out against control, counted positive when it falls – in assay [6] is 9.92% (inactive); in assay [8], -0.45% (inactive); in [11], 3.6% (inactive); in assay [12] it was 0.8% (inactive); in assay [13], -3.5% (inactive); in assay [15], 7% (inactive). Moreover, the aptamer binding inhibition in assay [7] was -1% (inactive). In assay [9], the response was 4.65% (inactive). The binding (% of control) in assay [10] is 96.8% (inactive). Moreover, the efflux inhibition (fraction of control) in [14] was 0.27 (inactive). In assay [16], the differentiation response is 1.22% (inactive).
On to `CC(C)(C)NCC(O)c1cc(Cl)c(N)c(Cl)c1` (stereo not given), for which, in assay [1], the percent of DMSO control GFP was 104% (inactive). For the same compound, the values for the GFP response vs DMSO in assay [2] and in [4] were 102% (inactive) and 99.1% (inactive), respectively. Moreover, in [3], the percent response of DMSO control is 97.6% (inactive). For the same compound, the double positive events in assay [5] was determined as 60.7%. For the same compound, in assay [5], the vesicle binding response was 138% (inactive). Also, the inhibition in assay [6] is -21.2% (inactive); in assay [8] it was -12.6% (inactive); in assay [11] it was 2.9% (inactive); in [12], 2.2% (inactive); in assay [13], 6.8% (inactive); in [15], 2% (inactive). For the same compound, in [17], the superoxide response (% of plate) was 94.5% (inactive). Also, the aptamer binding inhibition in assay [7] was -1% (inactive). The response in assay [9] is 1.54% (inactive). For the same compound, in [10], the binding (% of control) is 112% (inactive). Besides, the efflux inhibition (fraction of control) in assay [14] is -0.28 (inactive). In addition, in [16], the differentiation response is 17.4% (inactive).
Take `CC(C)[C@H]1C(=O)N2CCC[C@H]2[C@]2(O)O[C@](NC(=O)[C@@H]3C=C4c5cccc6[nH]cc(c56)C[C@H]4N(C)C3)(C(C)C)C(=O)N12`: in [1], the percent of DMSO control GFP was 99% (inactive). Moreover, the GFP response vs DMSO in assay [2] is 108% (inactive); in [4], 123% (inactive). Moreover, the percent response of DMSO control in [3] is 102% (inactive). This compound registered a double positive events in assay [5] of 59.8%. Further, the vesicle binding response in assay [5] is 192% (inactive). In addition, in [17], the superoxide response (% of plate) is 38.3% (active). In addition, the aptamer binding inhibition in assay [7] was 8% (inactive). The inhibition in assay [8] was 3.83% (inactive); in [11], -15.7% (inactive); in assay [12] it was -5% (inactive); in assay [13], -64.2% (inactive); in assay [15], -96% (inactive). Besides, in assay [9], the response was -7.73% (inactive). Besides, the binding (% of control) in assay [10] is 105% (inactive). In addition, in [14], the efflux inhibition (fraction of control) was 0.25 (inactive). Besides, the differentiation response in [16] was -2.03% (inactive).
Take `Cc1ccc(/C=C2/C(=O)NC(=O)N(C)C2=O)cc1`: the percent of DMSO control GFP in [1] is 97.4% (inactive). The values for the GFP response vs DMSO in assay [2] and in assay [4] were 96.9% (inactive) and 97.4% (inactive), respectively. In addition, the percent response of DMSO control in [3] is 95.9% (inactive). This compound yielded a double positive events in assay [5] of 53.7%. Further, the vesicle binding response in assay [5] was 135% (inactive). Moreover, the inhibition in assay [6] was 20.3% (inactive); in assay [8], -0.14% (inactive); in assay [11], 0.6% (inactive); in [12] it was 1.8% (inactive); in assay [13], 6.7% (inactive); in [15], 6% (inactive). Also, the superoxide response (% of plate) in assay [17] was 101% (inactive). Also, the aptamer binding inhibition in assay [7] was 5% (inactive). For the same compound, in assay [9], the response was -4.11% (inactive). For the same compound, the binding (% of control) in assay [10] is 97.8% (inactive). Also, the efflux inhibition (fraction of control) in [14] was 0.22 (inactive). In addition, the differentiation response in [16] is -0.2% (inactive).
